Source: PubChem BioAssay (EPA / NIEHS)
Calls of active or inactive are those of the source. How the source made its calls: active means hit-call score of the fitted dose curve at least 0.9, where 1 is the maximum; inactive means score below 0.9.

assay: BSK_BT_PBMCCytotoxicity: PBMC Cytotoxicity Assessment in the BioMAP Diversity Plus: BT Assay (AID 2284225); settings: primary human B cells with PBMC;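 further: PBMC viability measured by Alamar Blue dye reduction fluorescence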
Summary of the method: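 Viability by Alamar Blue reduction (6 h, ex/em 546/580 nm) after 90 h culture of SEB/TSST-1-activated PBMC (20 ng/mL each) given compound 1 h before activation. DMSO served as baseline for curve fitting.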

**Q.** Which outcome does the source give for `CC(=O)/C=C/C1=C(C)CCCC1(C)C` here?
**A.** inactive

**Q.** Which outcome does the source give for `c1ccc2c(c1)c1cccc3ccc4cccc2c4c31` here?
**A.** inactive

**Q.** With `CNC[C@H](O)c1cccc(O)c1` as the compound, how does the outcome read?
**A.** inactive

**Q.** Which outcome does the source give for `CCCCCCCCCC=O` here?
**A.** inactive

**Q.** With `CCCCC/C=C/C=C/C=O` as the compound, how does the AC50 read?
**A.** 20 µM (active)

**Q.** With `CC(C)c1ccc(C(C)C)cc1` as the compound, how does the outcome read?
**A.** inactive

**Q.** With `CCc1c(C)cc(N)c(CC)c1N` as the compound, how does the outcome read?
**A.** inactive

**Q.** For `CC(=O)O[C@]1(C(C)=O)CC[C@H]2[C@@H]3C[C@H](C)C4=CC(=O)CC[C@]4(C)[C@H]3CC[C@@]21C`, which outcome is on record?
**A.** inactive

**Q.** Which outcome does the source give for `C=C[Si](OCC)(OCC)OCC` here?
**A.** inactive

**Q.** Which outcome does the source give for `Cc1ccc(O)c(C(C)(C)C)c1` here?
**A.** inactive

**Q.** Which outcome does the source give for `CC(C)Oc1ccccc1O` here?
**A.** inactive

**Q.** With `CN(CCOc1ccc(CC2SC(=O)NC2=O)cc1)c1ccccn1` (configuration not stated) as the compound, how does the outcome read?
**A.** inactive

**Q.** With `O=C=NC1CCC(CC2CCC(N=C=O)CC2)CC1` (configuration not stated) as the compound, how does the outcome read?
**A.** inactive

**Q.** With `c1ccc2sc(SN(C3CCCCC3)C3CCCCC3)nc2c1` as the compound, how does the outcome read?
**A.** inactive

**Q.** With `O=C(O)C[C@H](O)C[C@H](O)/C=C/c1c(C2CC2)nc2ccccc2c1-c1ccc(F)cc1` as the compound, how does the outcome read?
**A.** inactive

**Q.** Which outcome does the source give for `Cc1ccc(Nc2ccc(O)c3c2C(=O)c2ccccc2C3=O)cc1` here?
**A.** inactive

**Q.** Which outcome does the source give for `COC(=O)c1ccc(C)cc1` here?
**A.** inactive

**Q.** With `N#Cc1ccc(CC(=NNC(=O)Nc2ccc(OC(F)(F)F)cc2)c2cccc(C(F)(F)F)c2)cc1` as the compound, how does the outcome read?
**A.** inactive

**Q.** With `O=[N+]([O-])c1cc(C(F)(F)F)ccc1Cl` as the compound, how does the outcome read?
**A.** inactive

**Q.** With `C=C(C)C(=O)O[C@H]1C[C@@H]2CC[C@@]1(C)C2(C)C` as the compound, how does the outcome read?
**A.** inactive

**Q.** For `Nc1cc([N+](=O)[O-])ccc1Cl`, which outcome is on record?
**A.** inactive

**Q.** With `C#C[C@]1(O)CC[C@H]2[C@@H]3CCC4=Cc5oncc5C[C@]4(C)[C@H]3CC[C@@]21C` as the compound, how does the outcome read?
**A.** inactive
